ALDH1A1 inh – inhibitors of human aldehyde dehydrogenase 1A1. Purified ALDH1A1, NADH fluorescence, propionaldehyde substrate. Potency, µM (titrated, usually from 75.3 µM), inactives show top-dose activity, negative = inhibition, actives largely listed as inhibitors. 220,000 tested, 7.3% active. AID 1030. P00352;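 also: plate controls were no enzyme wells and a reference inhibitor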
Target sequence (P00352 whole entry, looked up): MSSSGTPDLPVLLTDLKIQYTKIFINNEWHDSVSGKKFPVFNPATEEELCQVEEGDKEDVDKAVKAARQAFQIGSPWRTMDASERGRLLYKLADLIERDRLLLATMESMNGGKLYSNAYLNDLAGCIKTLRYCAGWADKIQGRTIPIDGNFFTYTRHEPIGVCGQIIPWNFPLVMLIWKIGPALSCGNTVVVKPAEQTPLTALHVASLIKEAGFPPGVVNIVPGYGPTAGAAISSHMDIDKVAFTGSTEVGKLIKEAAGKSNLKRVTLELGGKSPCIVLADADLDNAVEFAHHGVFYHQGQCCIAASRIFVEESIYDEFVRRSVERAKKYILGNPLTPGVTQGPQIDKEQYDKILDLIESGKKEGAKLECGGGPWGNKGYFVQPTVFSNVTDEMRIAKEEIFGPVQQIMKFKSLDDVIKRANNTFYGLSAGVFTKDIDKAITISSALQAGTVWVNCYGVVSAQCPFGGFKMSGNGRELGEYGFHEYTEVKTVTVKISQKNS
HTT cytoprotect – protects HTT-Q103 PC12 cells, measured by ATP | 230,000 tested, 0.14% active | PC12 HTT-Q103 induced, cytoprotection, ATP luminescence, 40 h | Potency, µM (top dose mostly 56.4 µM), for the others: cytoprotection (ATP increase), hits mostly activators; active = well fitted curve in the direction sought with a large enough effect; inconclusive = small, poorly fitted or top-dose-only effect, or another doubt; inactive = no such curve, though single readings can be large; an effect the other way counts as inactive or inconclusive; also: % of control where 0% means no effect; nearly all actives have a fitted effect of over 45% in size
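ATP quantification (ATPlite) reports survival of PC12 cells in which tebufenozide, 100 nM final, switches on Htt exon 1 with 103 glutamines linked to GFP; compounds are titrated.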
LMNA splice mod – modulators of lamin A splicing; HeLa LMNA splicing GFP/RFP minigene ratio, 48 h; Potency, µM (doses to about 46.1 µM), for inactives: at the highest dose ratio change, negative = inhibition, most hits filed as inhibitors; 200,000 tested, 0.01% active; AID 1487; active = well fitted inhibition curve with a large enough effect in the signal ratio, with a control signal flat, not every such curve was filed as active; inconclusive = small, poorly fitted or top-dose-only effect, or effect the other way, or a change in a side signal; the % refers to the signal ratio; also: % is scaled to controls: 0 for no effect and ±100 for the full control effect
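S3 HeLa stable clones carrying a lamin A-EGFP splicing minigene plus DsRed2 were seeded at 600 cells/well in Opti-MEM with 2% FBS, pin-dosed and incubated 48 h at 37°C. Acumen cytometry (488 nm) gave the GFP/RFP total-intensity ratio.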
HTT aggregate – reduces HttQ103-GFP aggregates in PC12 cells; Potency, µM (doses to about 46.1 µM), for the others: at the top dose activity change, negative = inhibition, most hits filed as inhibitors; 220,000 tested, 1.1% active; PC12 HttQ103-GFP aggregates, Acumen cytometry, 40 h; active = well fitted curve in the direction sought with a large enough effect; inconclusive = small, poorly fitted or top-dose-only effect, or another doubt; inactive = no such curve, though single readings can be large; an effect the other way counts as inactive or inconclusive; also: % is scaled to controls: 0 for no effect and ±100 for the full control effect; nearly all actives have a fitted effect of over 60% in size
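PC12 cells stably carrying ecdysone-inducible HTT exon 1 Q103–GFP were induced with tebufenozide (100 nM final) and treated with library compounds in titration. GFP aggregates in lysates were counted by laser scanning cytometry.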
HPGD inh – blocks human HPGD enzyme activity; AID 894; P15428; 150,000 tested, 4.3% active; purified HPGD, NADH fluorescence kinetic, PGE2 substrate; Potency, µM, without a hit: top-dose activity change, negative = inhibition, hits mostly inhibitors; also: % is scaled to controls: 0 for no effect and ±100 for the full control effect
Target sequence (P15428 whole entry, looked up): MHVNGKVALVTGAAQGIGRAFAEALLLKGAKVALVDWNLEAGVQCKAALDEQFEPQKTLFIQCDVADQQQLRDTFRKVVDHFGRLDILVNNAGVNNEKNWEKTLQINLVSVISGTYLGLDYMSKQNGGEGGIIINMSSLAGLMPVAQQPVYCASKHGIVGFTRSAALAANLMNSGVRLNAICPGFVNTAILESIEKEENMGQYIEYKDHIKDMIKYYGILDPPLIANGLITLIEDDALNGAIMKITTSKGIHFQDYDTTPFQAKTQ
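NADH formation kinetics: reaction with 30 uM PGE2 and 1 mM NAD+ (final), 20 nM enzyme, Tris-HCl pH 8 with Tween 20, after 15 min compound preincubation at room temperature. Fluorescence change, last versus first of five reads.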
* = called active by the depositor; ? = inconclusive; nt = not tested or not shown; [ ] = dose if it differs, or a comment. Compounds with a hit are over-represented: about 8.8% of the library has one in this group of screens. Unless noted, calls follow the shape of the dose curve; as a rule, active = well fitted inhibition curve with a large enough effect (not every such curve was filed as active); inconclusive = small, poorly fitted or top-dose-only effect, or another doubt; inactive = no such curve, though single readings can be large or run the other way. Potency is read from the fitted curve at half-maximal effect.

SMILES	ALDH1A1 inh	HTT cytoprotect	LMNA splice mod	HTT aggregate	HPGD inh
COc1ccc(S(=O)(=O)n2oc(=O)cc2-c2ccccc2)cc1	?	5%	3%	5%	-14%
COc1ccc(-n2c(C)c(C(C)=O)c3cc(O)ccc32)cc1	-9%	-10%[10 µM]	1%	0.32µM*	4µM*
O=C(O)CCC(=O)NC1CCCCCCC1	19%	-29%[0.074 µM]	-1%	-1%	-5%
CCc1ccc(NC(=O)CCn2cnc3ccccc3c2=O)cc1	nt	nt	2%[46 µM]	nt	nt
CC(C)(C)n1nnnc1C(c1cccs1)N(Cc1ccc(Cl)cc1)CC1CCCO1 (stereo not given)	?	-47%	?	14µM*	-14%
COC(=O)c1ccc(Sc2ccccc2NS(=O)(=O)c2ccc(C)cc2)nc1	28µM*	-27%	-1%	4%	0%
COc1ccc(CNC(=O)CCSCc2ccccc2C)cc1	4µM*	-36%	nt	-11%	nt
O=C(CN1C(=O)S/C(=C\C=C\c2ccccc2)C1=O)Nc1ccccc1C(=O)O	nt	-2%[10 µM]	nt	-8%[9.22 µM]	nt
O=C(CCCC(=O)OCC(Cl)=C(Cl)Cl)Nc1ccccc1	-4%	0%[10 µM]	-5%	16%	25µM*
COc1ccccc1-c1ccc(Nc2cccc(C(F)(F)F)c2)nn1	0%	-24%[10 µM]	-9%	13%	-6%
Cc1cccc(NC(=O)C2CCN(c3nc4ccccc4[nH]3)CC2)c1C	nt	nt	12%[46 µM]	nt	nt
O=C(CN1C(=O)C2C3C=CC(C3)C2C1=O)Nc1ccc(C(=O)O)cc1 (stereo not given)	8%	16%	6%	10%	-11%
O=C(/C=C/c1cccc(Cl)c1)NCCc1ccccc1	?	-15%[10 µM]	5%	-15%	8.9µM*
CCOC(=O)C1CCN(C2CC(=O)N(c3ccc(OCC)cc3)C2=O)CC1 (stereo not given)	28µM*	-8%[10 µM]	?	-2%	4%
COc1cc(/C=N/OCC(=O)NC2CCCCC2)ccc1OCc1ccccc1	22µM*	nt	?	7%	-22%
COc1ccc(C(=O)N2CC(=O)N(CCc3ccccc3)C(=O)C2)cc1OC	-10%	-18%	5%	21%	-6%
Oc1ccc(C(c2nnnn2C2CCCCC2)N2CCOCC2)cc1 (stereo not given)	-17%	nt	19%[46 µM]	2.8µM*	nt
Cc1cccc(C2=N/C(=C\c3cccs3)C(=O)O2)c1	?	-15%	11%[46 µM]	-8%	nt
COc1ccc(Cc2nnc(-c3cccc(C)c3)o2)cc1OC	-7%	-6%	?	-23%	18µM*
O=C(NNS(=O)(=O)c1ccccc1)C1CCN(S(=O)(=O)c2ccccc2)CC1	?	-14%	5%	6%	-5%
CCN(CC)c1ccc(/C=N/Nc2ccccc2)c(O)c1	3.5µM*	-11%	21%	16%	28µM*
S=C(Nc1ccc(N2CCOCC2)cc1)Nc1ccc2snnc2c1	25µM*	-28%	?	-20%	nt
O=[N+]([O-])c1cc2c(cc1Br)CCN2	?	10%[10 µM]	-4%[46 µM]	23%[9.22 µM]	nt
S=c1[nH]nc(COc2ccccc2)n1/N=C/C=C/c1ccco1	nt	-29%[10 µM]	nt	26%[9.22 µM]	nt
CNC(=S)N1N=C(c2ccc(C)cc2)CC1c1cc(OC)ccc1OC (stereo not given)	-4%	-24%	1%[46 µM]	11%	nt
SMILES	ALDH1A1 inh	HTT cytoprotect	LMNA splice mod	HTT aggregate	HPGD inh
CCSc1nc2nn(-c3ccccc3)c(=O)c-2c2n1CCCCC2	2.5µM*	1%	2%	-1%	-18%
COc1ccc2[nH]c(=O)c(CN(CC3CCCO3)C(=O)Nc3ccc(F)cc3)cc2c1 (stereo not given)	?	5%[10 µM]	3%	11µM*	?
COc1cccc(-c2nnc(SCC(=O)N(C)c3ccccc3)o2)c1	nt	nt	14%[46 µM]	nt	nt
c1cnc(N2CCN(Cc3c[nH]c4ccccc34)CC2)nc1	-13%	-86%	?	11µM*	-9%
Cn1cc(C(=O)N/N=C/C(Br)=C/c2ccccc2)ccc1=O	?	21%[10 µM]	?	?	28µM*
CC(=O)c1cccc(NC(=O)C2CCN(S(=O)(=O)c3ccc4c(c3)CCCN4C(C)=O)CC2)c1	nt	nt	8%[46 µM]	nt	nt
CC(=O)N(Cc1cc2ccc(C)c(C)c2n2nnnc12)C1CCCC1	?	-1%	?	-6%	-11%
Cc1ccc(NC(=O)CN(C)C2CCCCC2)cc1Br	28µM*	1%[10 µM]	nt	3%[9.22 µM]	nt
Cn1c(CO)cnc1SCc1ccc([N+](=O)[O-])cc1	28µM*	-39%	-7%	-13%	-2%
CC(C)COC(=S)Nc1ccccc1	25µM*	6%	8%	-2%[9.22 µM]	11µM*
Cc1noc(C)c1COC(=O)c1cc(F)c(F)cc1Cl	3%	-10%[0.074 µM]	10%	0%	-10%
Cc1ccc(N2CC(=O)Nc3c(oc4nc(-c5ccccc5)cc(C)c34)C2=O)cc1	nt	-14%[10 µM]	nt	2%[9.22 µM]	nt
CCc1c(C)nc2c(C)cccc2c1SCCC#N	7.9µM*	9%[10 µM]	nt	-14%[9.22 µM]	nt
S=c1[nH]nc(-c2ccco2)n1/N=C/C=C/c1ccco1	-8%	21%[0.074 µM]	-21%	-5%	14µM*
CCn1c(/C=C2/C(=O)N(C)c3ccccc32)nc2ccccc2c1=O	9.5µM*	20%	-7%	11%	-39%
COc1cc(CC(=O)Nc2ccccc2N2CCOCC2)cc(OC)c1OC	-9%	-33%	?	2%	nt
COc1cccc(-c2coc3ccc(Br)cc3c2=O)c1	7%	-44%	nt	nt	-5%
COc1cc(C)c(S(=O)(=O)N2CCOCC2)cc1C	-2%	-6%[10 µM]	2%	-6%	-9%
CCOc1ccc(Oc2ccccc2NC(=O)CCNC(C)=O)cc1	3%	-179%	14%[46 µM]	-19%	nt
COc1ccccc1Nc1n[nH]c(=S)s1	3.5µM*	-50%	5%[46 µM]	12%	nt
COc1ccc(C(C)=O)cc1CSc1nnc(SCc2cc(C(C)=O)ccc2OC)s1	nt	4%[10 µM]	nt	5%[9.22 µM]	nt
Cc1c(N=Nc2ccc(O)cc2)c(=O)n(-c2ccccc2)n1C	6%	-17%	nt	-12%	nt
CC/C(=N\NC(=O)CNC(=O)/C=C/c1ccco1)c1ccccc1	14µM*	-16%	9%	14%	-13%
COc1ccccc1N1CCN(C(CNS(=O)(=O)c2cc(F)ccc2F)c2cccnc2)CC1 (stereo not given)	20µM*	nt	3%	-13%	-10%
O=C(CN(c1ccc(F)cc1)S(=O)(=O)c1ccccc1)NCc1ccco1	2%	-17%[10 µM]	24%	?	6%
SMILES	ALDH1A1 inh	HTT cytoprotect	LMNA splice mod	HTT aggregate	HPGD inh
c1ccc(CN2CCC3(CC2)Nc2ccccc2S3)cc1	nt	37%[10 µM]	nt	32%[9.22 µM]	nt
Cc1cc2nc(N(Cc3cccnc3)C(=O)c3ccc(Cl)s3)sc2cc1C	nt	nt	19%[46 µM]	nt	nt
C=CCc1cccc(C2C(C)CCC3C(=O)N4C(CCC(C)C4c4cccc(CC=C)c4)C(=O)N32)c1 (stereo not given)	6.3µM*	0%[10 µM]	nt	nt	nt
O=C1c2cccc3c(N4CCCCC4)ccc(c23)C(=O)N1c1ccccn1	?	-55%	22%	?	-12%
CN1/C(=C/C2CC(=O)N(c3ccc([N+](=O)[O-])cc3)C2=O)C(C)(C)c2ccccc21 (stereo not given)	11µM*	-23%	15%	3%	-20%
CC(C)C(OC(=O)c1cc2sccc2n1C)C(=O)NCC1CCCO1 (stereo not given)	-3%	-14%[10 µM]	?	-8%	-9%
O=C(c1ccc(C(=O)N2CCOCC2)s1)N1CCOCC1	4%	-7%	17%	-1%	20µM*

Bioassay records as filed in PubChem.
